The text below walks through data of PubChem BioAssay (NCI).

This is part of a sample that, as a whole, favours compounds with a hit. Of some 79,000 tested, about 15% had one in any assay. A number with no mark means an inactive call. Calls of active or inactive are those of the source. No stated cut-off is given here; in the data, active means growth inhibition above about 70%; inactive means the rest.

The nature of experiment [1]: NCI Yeast Anticancer Drug Screen. Data for the rad50 strain (AID 155).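 Further: 0% = growth of vehicle-only cultures of the same strain.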 The note with it: S. cerevisiae rad50 strain growth inhibition; at 50.0 µM; active compounds read high. The method, boiled down:
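A DNA repair-deficient yeast mutant serves as the test organism; compound-induced growth inhibition is calculated against vehicle-treated cells.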

Experiment [2] can be described thus: NCI Yeast Anticancer Drug Screen. Data for the mec2-1 strain (AID 157). The note with it: S. cerevisiae mec2-1 strain, at 50.0 µM, active compounds read high. The method, boiled down:
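Compounds were applied to mec2-1 yeast cells. Their growth was then compared with that of vehicle-treated cultures to give growth inhibition.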

A short description of experiment [3]: NCI Yeast Anticancer Drug Screen. Data for the sgs1 mgt1 strain (AID 161).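 Further: 0% = growth of cultures given vehicle only.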 The note with it: S. cerevisiae sgs1 mgt1 strain, at 50.0 µM, active compounds read high. A digest of the protocol:
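Compounds are added to genetically altered yeast, and growth is compared with cultures given vehicle alone to give percent inhibition.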

Experiment [4] can be described thus: NCI Yeast Anticancer Drug Screen. Data for the cln2 rad14 strain (AID 165).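 Further: 0% = growth equal to vehicle treated cultures.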 As to conditions: S. cerevisiae cln2 rad14 strain, at 50.0 µM, active compounds read high. A digest of the protocol: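 Strain: cln2 rad14 yeast, altered in cell cycle control and DNA damage repair. Read-out: growth inhibition vs vehicle.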
The nature of experiment [5]: NCI Yeast Anticancer Drug Screen. Data for the bub3 strain (AID 167). The note with it: S. cerevisiae bub3 mutant strain, at 50.0 µM, active compounds read high. The method, boiled down:
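Inhibition values come from growth of compound-treated mutant yeast normalised to vehicle-treated controls.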

Experiment [6] is described as follows: NCI Yeast Anticancer Drug Screen. Data for the mlh1 rad18 strain (AID 175). The note with it: S. cerevisiae mlh1 rad18 strain growth inhibition; at 50.0 µM; active compounds read high. The method, boiled down: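 A repair-deficient yeast strain is exposed to test compound, and growth is scored relative to vehicle-treated controls.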

Regarding `CCOC(=O)N1C=NC23C(c4ccccc4)C(c4ccccc4)C12C(=O)N(C)C(=O)N3C` (stereo not given), the growth inhibition in experiment [1] is -1.55%; in experiment [2] it was -9.2%; in experiment [3], 0.7%; in experiment [4] it was -26.8%; in experiment [5] it was -8.35%; in experiment [6] it was -30.9%.
On to `CCOC(=O)C(NC(=O)c1ccccc1)(Nc1ccc(S(=O)(=O)Nc2ncccn2)cc1)C(F)(F)F` (stereo not given), for which the growth inhibition in experiment [1] was 1.1%; in experiment [2] it was -17.4%; in experiment [3] it was -16.8%; in experiment [4], -4.55%; in experiment [5], -12.7%; in experiment [6] it was 16.9%.
With `O=C(NC1COB(c2cccc([N+](=O)[O-])c2)OC1c1ccc([N+](=O)[O-])cc1)C(Cl)Cl` (stereo not given), the growth inhibition is 12.8% in experiment [1]; 27.9% in experiment [2]; 5.65% in experiment [3]; -23.9% in experiment [4]; 15.7% in experiment [5]; 63.5% in experiment [6].
`C1CCSCCCCCSCCCCCSCCCCCSCC1`: the growth inhibition in experiment [1] is 25.2%; in experiment [2], -7.55%; in experiment [3] it was -4.2%; in experiment [4], -3.15%; in experiment [5], 4.35%; in experiment [6], -8.7%.
For the molecule `CS(=O)(=O)N(CCC#N)c1ccc(/C=N/NC(=O)CC(=O)Nc2cccc(Cl)c2)cc1`, the growth inhibition is -6.75% in experiment [1]; 18.1% in experiment [2]; 10.7% in experiment [3]; 19.6% in experiment [4]; -6.15% in experiment [5]; 8.65% in experiment [6].
Consider `CCOC(=S)SCC(=O)c1ccc(Br)cc1`, for which the growth inhibition in experiment [1] was 67%; in experiment [2], 70.5% (active); in experiment [3] it was 66.8%; in experiment [4] it was -7.5%; in experiment [5] it was 55.2%; in experiment [6], 83.5% (active).
`CCOC(=O)c1cn2c(nc1=O)N[C@H]1CCCC[C@@H]12`: the growth inhibition was 37.8% in experiment [1]; 11.1% in experiment [2]; 0.4% in experiment [3]; -2.45% in experiment [4]; 8.4% in experiment [5]; -1% in experiment [6].
For the molecule `C=CC1C(=O)N(C)[C@H](C(C)(C)C)N1C(=O)c1ccccc1` (stereo not given in full), the growth inhibition in experiment [1] was 1.5%; in experiment [2], 11.9%; in experiment [3], 9.1%; in experiment [4], -18.9%; in experiment [5], 2%; in experiment [6], 10%.
Regarding `CC1(C)OC(C2SCCS2)C2OC(=O)C(O[Si](C)(C)C(C)(C)C)C2O1` (stereo not given), the growth inhibition in experiment [1] was 18.2%; in experiment [2], 16.2%; in experiment [3], 2.75%; in experiment [4], 0.9%; in experiment [5] it was -2.6%; in experiment [6] it was -1.5%.
On to `Nc1cc(S(=O)(=O)O)cc2ccc(S(=O)(=O)O)cc12`, for which the growth inhibition in experiment [1] is -4.15%; in experiment [2], 6.75%; in experiment [3], -14.6%; in experiment [4], -4.35%; in experiment [5], -5.65%; in experiment [6], 3.95%.
`N#Cc1ccc(N=NN2CCOC2)cc1`: the growth inhibition in experiment [1] is 20.6%; in experiment [2] it was 11.4%; in experiment [3], -0.7%; in experiment [4] it was 7.7%; in experiment [5], 23%; in experiment [6], 44.9%.
Turning to `[O-][n+]1ccncc1Cl`, the growth inhibition in experiment [1] was -1.15%; in experiment [2] it was -0.65%; in experiment [3], -2.75%; in experiment [4] it was 0.55%; in experiment [5], 18.6%; in experiment [6] it was 7.05%.
With `Nc1nc(SSc2nc(N)nc3c2ncn3C2OC(CO)C(O)C2O)c2ncn(C3OC(CO)C(O)C3O)c2n1` (stereo not given), the growth inhibition was 1.4% in experiment [1]; -5.8% in experiment [2]; 3.9% in experiment [3]; -34% in experiment [4]; 9.45% in experiment [5]; -1.3% in experiment [6].
Take `Nc1ccc(C(=O)NN2C(=O)C(Cl)C2c2cccc(O)c2)cc1` (stereo not given): the growth inhibition is -4.45% in experiment [1]; -41.7% in experiment [2]; -35.1% in experiment [3]; -14.2% in experiment [4]; 4.3% in experiment [5]; -6.55% in experiment [6].
Regarding `O=[N+]([O-])c1ccc(NC(CO)C(O)C(O)C(O)CO)c([N+](=O)[O-])c1` (stereo not given), the growth inhibition in experiment [1] was 12.3%; in experiment [2], -4.85%; in experiment [3] it was -0.85%; in experiment [4], -6.45%; in experiment [5], 3.2%; in experiment [6], -7.4%.
Regarding `CCCCCC(C)C(C#N)C(=O)OCC` (stereo not given), the growth inhibition in experiment [1] was 1.2%; in experiment [2], -18.4%; in experiment [3] it was -14.4%; in experiment [4], -3.75%; in experiment [5], -18.9%; in experiment [6], -20.9%.
With `COc1ccc(C2c3cc4c(cc3OC(C)(OC)C2C)OCO4)c(OC)c1` (stereo not given), the growth inhibition is 5.25% in experiment [1]; 26.2% in experiment [2]; 32.6% in experiment [3]; -47.2% in experiment [4]; -5.85% in experiment [5]; 21% in experiment [6].
As for `CCSc1nc(N)c2c(-c3ccc(OC)c(OC)c3)c3c(nc2n1)CCCC3`, the growth inhibition is -32.6% in experiment [1]; -17.2% in experiment [2]; -39.5% in experiment [3]; -3.35% in experiment [4]; -15.8% in experiment [5]; -25.4% in experiment [6].
Take `Cc1cccc(C)c1NCC1CO1` (stereo not given): the growth inhibition is -17.4% in experiment [1]; -14.3% in experiment [2]; -6.3% in experiment [3]; 13.2% in experiment [4]; -17.6% in experiment [5]; -11.2% in experiment [6].
In the case of `CC(C)(C)N(Cc1ccccc1)C(=O)Nc1ccccc1`, the growth inhibition in experiment [1] was 6.45%; in experiment [2], 3.95%; in experiment [3] it was 21.5%; in experiment [4] it was 1.35%; in experiment [5], 32.3%; in experiment [6] it was 7.4%.
